M1 antag = antagonists of human M1 muscarinic receptor | P11229 | CHO-K1 hM1, Fluo-8 calcium fluorescence, ACh EC80 antagonist | inhibition, % at 3 µM | actives 1.3% (n = 360,000);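 active = percent inhibition above its own plate's cutoff, namely the mean of that plate's compound wells plus 3 SD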;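 note: peak over basal fluorescence ratio during 140 s after agonist addition; 0% = ACh EC80 plus DMSO and 100% = DMSO alone without agonist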
Target sequence (P11229 whole entry, looked up): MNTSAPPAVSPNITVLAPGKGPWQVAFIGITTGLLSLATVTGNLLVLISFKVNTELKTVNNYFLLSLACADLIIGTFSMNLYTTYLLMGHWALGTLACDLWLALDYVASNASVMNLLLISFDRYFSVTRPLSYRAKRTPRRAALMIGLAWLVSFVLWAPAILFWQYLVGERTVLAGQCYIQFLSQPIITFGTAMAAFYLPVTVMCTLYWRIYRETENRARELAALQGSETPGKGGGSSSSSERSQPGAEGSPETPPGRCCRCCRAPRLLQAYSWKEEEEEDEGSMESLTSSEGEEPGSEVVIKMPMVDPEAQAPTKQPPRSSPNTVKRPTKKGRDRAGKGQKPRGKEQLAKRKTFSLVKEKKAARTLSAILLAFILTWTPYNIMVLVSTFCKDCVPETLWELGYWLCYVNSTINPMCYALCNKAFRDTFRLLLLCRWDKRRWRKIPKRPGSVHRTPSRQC
CHRM1 PAM = human CHRM1 positive allosteric modulation | P11229 | AID 588819 | activation, % at 3 µM | CHO-K1 hM1, Fluo-8 calcium fluorescence, ACh EC20; 0% = ACh EC20, 100% = maximal ACh | actives 0.088% (n = 360,000); in the data active = activation above about 19%, passing the limit was not always enough
CHO-K1 Ca PAM = counter-screen for M1 PAMs: effect in parental CHO-K1 cells; activation, % at 3 µM; ATP EC20, Fluo-8 calcium fluorescence; 0% at ATP EC20, 100% at ATP max; actives 0.02% (n = 360,000);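 active = activation above the run cutoff, the mean activation of all test compounds plus 3 SD, cut at about 40% in these data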;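 note: peak over basal fluorescence ratio in a 140 s read after ATP addition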
M1 ag = human M1 muscarinic receptor agonism | actives 0.33% (n = 360,000) | activation, % at 3 µM | CHO-K1 hM1, Fluo-8 calcium fluorescence, agonist mode; 0% DMSO, 100% acetylcholine EC100 | P11229;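 active = activation above the run's mean compound activation plus 3 SD, cut at about 16% in these data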;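 note: peak over basal fluorescence ratio within a 140 s kinetic read after compound addition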
CHO-K1 Ca antag = nonselective inhibitor or artifact in parental CHO-K1 cells | ATP-induced calcium, Fluo-8 fluorescence | inhibition, % at 3 µM | actives 0.6% (n = 360,000) | AID 602250;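 active = inhibition above a per-plate cutoff, the plate's mean sample inhibition plus 3 SD, cut at about 24% in these data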;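 note: 0% = DMSO plus EC80 ATP and 100% = DMSO alone without ATP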
CHO-K1 Ca ag = M1 agonist counterscreen hit in parental CHO-K1 cells; Fluo-8 calcium fluorescence; scaled to maximal ATP response, vehicle zero; activation, % at 3 µM; actives 0.48% (n = 360,000); AID 602248; in the data active = activation above about 15%;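 note: untransfected CHO-K1 host cells lacking M1 receptor as counterscreen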
Starred values were filed as active, the others as inactive. A selection: hits, their analogues and other compounds. The true share with any hit is near 2.4%.

O=C1CSC(=S)N1/N=C/c1cc(Br)c(O)c(Br)c1 was read as M1 antag 90*, CHRM1 PAM -42, CHO-K1 Ca PAM -8, M1 ag 251*, CHO-K1 Ca antag 45* and CHO-K1 Ca ag 106*.
For Cc1ccc(C(C(=O)NCc2ccc(F)cc2)N(Cc2ccco2)C(=O)c2snc(C(N)=O)c2N)o1 (stereo not drawn) the results were M1 antag 35*, CHRM1 PAM -16, CHO-K1 Ca PAM 1, M1 ag -1, CHO-K1 Ca antag 9 and CHO-K1 Ca ag 8.
Screening O=C(NCC(c1ccco1)N1CCCC1)c1ccccc1Sc1ccc(C(F)(F)F)cc1[N+](=O)[O-] (stereo not drawn) returned M1 antag 95*, CHRM1 PAM -28, CHO-K1 Ca PAM 2, M1 ag -8, CHO-K1 Ca antag 0 and CHO-K1 Ca ag 1.
Screening CCOc1ccc(CCNC(=O)COc2cccc(-n3cnnn3)c2)cc1OCC returned M1 antag -17, CHRM1 PAM 4, CHO-K1 Ca PAM -8, M1 ag -1, CHO-K1 Ca antag 0 and CHO-K1 Ca ag 1.
`COc1cc(/C=N/NC(=O)CCN2CCN(C(c3ccccc3)c3ccccc3)CC2)ccc1O` gave M1 antag 28*, CHRM1 PAM -28, CHO-K1 Ca PAM 11, M1 ag -11, CHO-K1 Ca antag 0 and CHO-K1 Ca ag 1.
`Cc1nn(CC(=O)NCc2cccnc2)c(C)c1[N+](=O)[O-]` gave M1 antag -12, CHRM1 PAM 18, CHO-K1 Ca PAM -17, M1 ag -2, CHO-K1 Ca antag 11 and CHO-K1 Ca ag 0.
`CSc1ccccc1NC(=O)CN(C)C(=O)Cc1c(F)cccc1Cl` gave M1 antag -4, CHRM1 PAM 7, CHO-K1 Ca PAM 6, M1 ag -3, CHO-K1 Ca antag 10 and CHO-K1 Ca ag 0.
`O=C(Nc1ccccc1)c1cc(C2CCCCN2S(=O)(=O)c2ccc(F)cc2F)on1` (stereo not drawn) gave M1 antag 0, CHRM1 PAM 5, CHO-K1 Ca PAM -11, M1 ag 0, CHO-K1 Ca antag 19 and CHO-K1 Ca ag 0.
Screening CC1=C(C(=O)N(C)C)CC(CC(=O)NCCCCc2ccccc2)C(=O)N1CCCN1CCCC1=O (stereo not drawn) returned M1 antag -23, CHRM1 PAM 27*, CHO-K1 Ca PAM 20, M1 ag 5, CHO-K1 Ca antag -19 and CHO-K1 Ca ag 1.
Screening COc1ccc(CCNc2oc(COc3ccc(Br)cc3)nc2C#N)cc1OC returned M1 antag 36*, CHRM1 PAM -24, CHO-K1 Ca PAM -14, M1 ag -4, CHO-K1 Ca antag 20 and CHO-K1 Ca ag 4.
CON(C)S(=O)(=O)c1cccc(C(=O)Nc2cccc(S(=O)(=O)NC3=NCCCCC3)c2)c1 was read as M1 antag 3, CHRM1 PAM -2, CHO-K1 Ca PAM 11, M1 ag -5, CHO-K1 Ca antag -18 and CHO-K1 Ca ag 4.
Screening CC(C)c1ccc(S(=O)(=O)NCc2ccc3c(c2)OCO3)cc1 returned M1 antag -13, CHRM1 PAM 7, CHO-K1 Ca PAM 11, M1 ag 2, CHO-K1 Ca antag -3 and CHO-K1 Ca ag 3.
CCCN(CCC)S(=O)(=O)c1cccc(-c2csc(C)n2)c1 was read as M1 antag -22, CHRM1 PAM 3, CHO-K1 Ca PAM 10, M1 ag 1, CHO-K1 Ca antag 3 and CHO-K1 Ca ag 22*.
Screening O=C(O)c1ccc(CS(=O)(=O)c2c(Cl)cccc2Cl)o1 returned M1 antag -6, CHRM1 PAM 4, CHO-K1 Ca PAM -12, M1 ag -3, CHO-K1 Ca antag 13 and CHO-K1 Ca ag 10.
For CCOc1ccc2[nH]c(=O)c(C(c3nnnn3C3CCCCC3)N3CCN(CC)CC3)cc2c1 (stereo not drawn) the results were M1 antag 22*, CHRM1 PAM -20, CHO-K1 Ca PAM 20, M1 ag -6, CHO-K1 Ca antag -3 and CHO-K1 Ca ag 3.
CCOC(=O)C1(CCOc2ccccc2)CCN(Cc2cccc(OC)c2OC)CC1 was read as M1 antag 42*, CHRM1 PAM -24, CHO-K1 Ca PAM -19, M1 ag -2, CHO-K1 Ca antag 20 and CHO-K1 Ca ag 9.
